Each structure is given as a SMILES string. Out of some 65,000 compounds screened, about 2,100 (3.2%) showed an effect of 50% or more. The median lay at about -52%. The sample holds strong results, similar compounds and a random draw of the others, so the mix is not that of the screen.

The values below come from ChEMBL document CHEMBL4513216, “Probing the Open Global Health Chemical Diversity Library for Multistage-Active Starting Points for Next-Generation Antimalarials” (ACS Infect Dis, 2020).

The subject of the assay is Plasmodium falciparum. Nature of the assay: Screen against P. falciparum Asexual Blood Stage (ABS), at 5uM. The assay is classed as functional, Dd2. The note with it: tested at 5 uM.
As to `COCc1nc2ncc3c(=O)n(-c4ccccc4OC)ccc3n2n1`, the INHIBITION was -152%. Turning to `CCc1csc(C2CCCN(C(=O)c3ncccn3)C2)n1` (centres undefined), the INHIBITION is given as -94%. Regarding `COc1ccc(C(C)CCNC2CCN(c3ccccn3)CC2)cc1` (centres undefined), the INHIBITION turned out to be 68.2%. On to `Cc1cccc(C(C(=O)N2CC(Oc3ccccc3F)C2)N(C)C)c1` (centres undefined), for which the INHIBITION is on record as 2.84%.

On to `c1cnnc(N2CCCC2CNCc2csc(-c3ccco3)n2)c1` (centres undefined), for which the INHIBITION is reported as 41.4%.

Regarding `CC(=O)Nn1ccc2c(nnc3c(-c4ccccc4)cnn32)c1=O`, the INHIBITION is listed as -65.6%. In the case of `Cc1ccc(C(=O)N2C[C@H]3CCC[C@@]3(COc3ccccn3)C2)nc1`, the INHIBITION was 9.4%. On to `Cc1nc2ccccc2nc1CN1CCCC1Cn1cncn1` (centres undefined), for which the INHIBITION came to 62.3%.

In the case of `CC(C)C(=O)NCCc1nc(-c2ccncc2)n[nH]1`, the INHIBITION is -11.5%. Take `CC(=O)c1cc(CN2C[C@@H]3CC[C@H]2CN(S(=O)(=O)N(C)C)C3)cs1`: the INHIBITION is recorded as -60.2%. As to `Cc1noc(C)c1C(=O)N1CCC(Nc2cccnn2)CC1`, the INHIBITION is -19.3%. To `COc1ccc(-n2cccn2)c(CN2CCC3(CCNCC3)C2)c1` belongs 31.9%; to `COCCN1CCN(Cc2cccc(C(=O)N(C)C)c2)CC1`, 7.48%. As to `c1ccc(NCc2cnc3n2CCN(C2CCOC2)CC3)nc1` (centres undefined), the INHIBITION was -124%. As for `NC(=O)C1(CCCc2ccccn2)CCCN(Cc2ccncc2)C1` (centres undefined), the figure is -123%. With `Cc1cccc(OCC(O)CN2CCN(c3nccs3)CC2)c1` (centres undefined), the INHIBITION is -7.68%. On to `CC(=O)c1c(C)nn(CC(=O)Nc2ccc(F)cc2)c1C`, for which the INHIBITION is recorded as -44.1%. Consider `COc1cccc(OCCNCc2c(C)nn(C)c2N(C)C)c1`, for which the INHIBITION worked out at -31.9%. As for `O=S(=O)(C1CC1)N1CC[C@]2(C[C@@H](Oc3ncccc3F)CO2)C1`, the INHIBITION is reported as -24.1%.

Turning to `CCN(CC)CCNc1ncc(-c2cc(C)no2)c(-c2ccoc2C)n1`, the INHIBITION is recorded as 61.9%. Consider `CCOC(=O)[C@]12CCCN(Cc3cccs3)C[C@H]1CN(CC(C)C)C2`, for which the INHIBITION is listed as 14.6%. For `CCN(C)C(=O)CCN(C)Cc1cnc(C)s1`, the INHIBITION is -125%. With `Cc1ccc(OCC(O)CN2CCC(Cn3cc(C)cn3)CC2)cc1` (centres undefined), the INHIBITION is recorded as -93.6%. As for `CCc1cccc(N2CCC(NC(=O)c3ccco3)CC2)c1`, the figure is 60.4%; as for `O=C(Nc1ccccn1)NC1CCN(c2ccccc2OC(F)F)C1` (centres undefined), 8.94%; as for `Cc1cccc(CN2C(=O)CCC23CCN(Cc2ccoc2)CC3)n1`, -81%. On to `CCN(CCO)Cc1ccc(Br)c2cccnc12`, for which the INHIBITION came to 54.2%. In the case of `CCc1c(C)sc2ncnc(N3C[C@H](O)[C@@H](N4CCCC4)C3)c12`, the INHIBITION is 62%.

Take `CCc1nc(C2CCCN2Cc2nnc(C3CCC3)o2)no1` (centres undefined): the INHIBITION is listed as -88%. As for `Cc1nc(C(C)C)sc1C(=O)NCCn1nc2ccccn2c1=O`, the figure is 59.1%; as for `Cc1nc(N2CCOCC2)nc2c1CCN(Cc1ccsc1)CC2`, -79.9%; as for `CCc1nnc(CN2CCC(N3CCN(CC)C3=O)CC2)o1`, -39.7%. As to `Cc1[nH]c(=O)[nH]c(=O)c1CN1CCCC(CCc2ccccc2F)C1` (centres undefined), the INHIBITION is given as -26.5%.

Consider `c1cnc(N2CCC3(CCN(CC4CCCC4)CC3)C2)nc1`, for which the INHIBITION is 43.8%.

Regarding `c1ccc(-c2nc3c(c(NCCn4cccc4)n2)CCNCC3)nc1`, the INHIBITION is -0.552%.

Turning to `c1csc(CN2CCO[C@@H]3CN(C4CCOCC4)C[C@@H]3C2)c1`, the INHIBITION was determined as -93.2%. On to `Cc1noc(C(C)C)c1C(=O)NCc1cccc(CN(C)C)c1`, for which the INHIBITION is listed as -13.6%. For `Cc1cccc(CN2C[C@@H]3OCCN(c4ccnc(N(C)C)n4)[C@@H]3C2)c1`, the INHIBITION stood at 52.5%.

`COc1c(CNC2CCc3cc(F)ccc32)c(C)nn1C` (centres undefined): the INHIBITION is 28.1%.

With `N[C@H]1CN(C(=O)c2ccc(Cl)cc2O)C[C@@H]1C1CC1`, the INHIBITION is given as 33%.

For `CC(=O)Nc1ccc(OCc2noc(C(=O)N3CCCCCC3)n2)cc1`, the INHIBITION is -83.9%.

Regarding `O=C(NC1CC1)[C@H]1C[C@H]2OCC[C@H]2N(CC2CC2)C1`, the INHIBITION was -28.3%. As for `Cc1ccc(Nc2nccc(C3CCN(C(=O)CN)C3)n2)nc1` (centres undefined), the figure is -205%; as for `COc1ccccc1C1(CNc2nnc(C)c(C)c2C#N)CCOCC1`, 3.69%. Take `Cc1cc(-c2cnc(N3CCCCCC3)nc2-c2cccnc2C)on1`: the INHIBITION is 3.45%.

On to `CCCN1CCCn2c(nc(CNC(=O)c3nccn3C)cc2=O)C1`, for which the INHIBITION is given as -91.8%. Take `Cc1ccc2c(ccn2CCC(=O)NC[C@@H]2CCCN3CCCC[C@H]23)c1`: the INHIBITION came to 52%. As for `COc1c(CNC2CCc3cc(F)ccc32)c(C(C)C)nn1C` (centres undefined), the INHIBITION is on record as 59.7%. Consider `CC(C)CNC(=O)c1nc(COc2ccc3c(c2)OCO3)no1`, for which the INHIBITION turned out to be -58.7%. Take `OC(CNCCn1cccn1)c1cccc(F)c1` (centres undefined): the INHIBITION was -25.4%. With `COc1ccc(CNCC2CCN(CCO)CC2)cc1F`, the INHIBITION was found to be 58.2%. `N#CCCCS(=O)(=O)NC1(c2cccc(Br)c2)CC1`: the INHIBITION worked out at -148%. To `CCc1cc(N2CCC3(CCCNC3=O)C2)nc(N2CCOCC2)n1` (centres undefined) belongs -56.1%; to `CC(=O)Nc1ccc(CN2CCCC(c3cc4ncccc4[nH]3)C2)cc1` (centres undefined), 42.3%.
